The text below walks through data of PubChem BioAssay (NCATS).

Inconclusive results are not listed. Activity calls are given as the source filed them. Calls come from the whole dose curve.

The nature of assay [1]: Cytotoxicity counterscreen for inhibitors of SARS-CoV-2 cell entry (AID 1645845). Note: nearly all actives have a fitted effect of over 50% in size. The following applies: outcome: dose series up to 57.1 µM unless noted. Summed up: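 ATP-content luminescence (ATPLite 1step, 15 min RT) read after 48 h compound exposure of Expi293F cells stably expressing human ACE2; normalized to cells-only wells and media-only wells.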
Background: Counterscreens check selectivity or assay interference.

Assay [2] can be described thus: Primary qHTS to identify inhibitors of SARS-CoV-2 cell entry (AID 1645846). Note: nearly all actives have a fitted effect of over 45% in size. The conditions noted are these: SARS-CoV-2 pseudovirus cell entry assay, luminescence; activity change, negative = inhibition: at 57.1 µM (top of the series) unless noted. Summed up:
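Using luciferase-reporting pseudoviruses carrying Wuhan-Hu-1 spike, the screen tracks entry into stably ACE2-expressing cells over 48 hr. Activity is expressed relative to spike particles versus particles lacking any fusion protein.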
For orientation: qHTS replaces the single test concentration by a dilution series.
Potency is the fitted concentration of half-maximal effect.

`COc1cccc(OCCCN)c1-c1cc(Nc2cnc(C#N)cn2)n[nH]1`: in assay [1], the Potency result was “inactive”. Moreover, the activity change, negative = inhibition in assay [2] was -33%.
`CN(C)C(N)=NC(=N)N`: the outcome in assay [1] and in assay [2] was “inactive [setting not given]” throughout.
Turning to `CC(C)S(=O)(=O)c1ccc2nccc(Nc3ccc4scnc4c3)c2c1`, the Potency entry in assay [1] is “inactive”. The activity change, negative = inhibition in assay [2] was -14.4%.
`CCOCc1nc2c(N)nc3ccccc3c2n1CC(C)(C)O`: the Potency result in assay [1] was “inactive”. Further, the activity change, negative = inhibition in assay [2] is -25%.
For `CC(C)(CNC(=O)c1cccc(-c2noc(C(F)(F)F)n2)c1)c1coc(-c2ccccc2)n1`, in assay [1], the Potency entry was “inactive”. Also, the activity change, negative = inhibition in assay [2] is -6.95%.
Turning to `NS(=O)(=O)Oc1ccc2c3c(c(=O)oc2c1)CCCCC3`, the Potency entry in assay [1] and in assay [2] was “inactive” each time.
For the compound `O=C(NCC(=O)N1CC[C@H](NC2CCC(O)(c3ccc(-c4ncccn4)cn3)CC2)C1)c1cccc(C(F)(F)F)c1` (stereo not given in full), the Potency entry in assay [1] is “inactive”. Besides, in assay [2], the activity change, negative = inhibition was -29.7%.
Turning to `O=c1cc(N2CCOCC2)oc2c(-c3ccc4c(c3)OCCO4)csc12`, the Potency entry in assay [1] was “inactive”. Besides, the activity change, negative = inhibition in assay [2] was -5.73%.
On to `Cc1[nH]nc(C(F)(F)F)c1Cc1sc2c(c1C(=O)N1C[C@](C)(O)CO1)c(=O)n(C)c(=O)n2C(C)C`, for which the Potency entry in assay [1] was “inactive”. For the same compound, the activity change, negative = inhibition in assay [2] was -25.9%.
On the same counts, the results for `COC[C@@H](c1ccc(C(F)(F)F)cc1)N1CCN(C2(C)CCN(C(=O)c3c(C)ncnc3C)CC2)C[C@@H]1C` are “inactive” and -12.7%.
For the compound `COc1cc(OC)c2c(=O)[nH]c(-c3cc(C)c(OCCO)c(C)c3)nc2c1`, the Potency result in assay [1] and in assay [2] was “inactive” throughout.
As to `Cc1c(-c2cnccn2)ssc1=S`, in assay [1], the Potency entry is “inactive”. For the same compound, the activity change, negative = inhibition in assay [2] was 3.56%.
Turning to `CCCNC(=O)c1cn2ncnc(Nc3cc(C(=O)NC4CC4)ccc3C)c2c1C`, the Potency entry in assay [1] was “inactive”. Moreover, the activity change, negative = inhibition in assay [2] was -27.9%.
In the case of `O=C(NOCC(O)CO)c1ccc(F)c(F)c1Nc1ccc(I)cc1F` (stereo not given), the Potency result in assay [1] was “inactive”. Further, the activity change, negative = inhibition in assay [2] is -21.5%.
Regarding `CC[C@@H](Oc1cccc(CN(CCCOc2ccc(OC)cc2)c2nc3ccccc3o2)c1)C(=O)O`, in assay [1], the Potency result was “inactive”. Further, the activity change, negative = inhibition in assay [2] was -15.3%.
`C[C@H](NC(=O)CCC(F)(F)F)C(=O)N[C@@H]1C(=O)N(CCO)c2ncccc2-c2ccccc21`: in assay [1], the Potency result is “inactive”. Also, the activity change, negative = inhibition in assay [2] was -2.66%.
On to `CCC(=O)O[C@]1(C(=O)CO)CC[C@H]2[C@@H]3CCC4=CC(=O)CC[C@]4(C)[C@H]3CC[C@@]21C`, for which the Potency result in assay [1] and in assay [2] was “inactive” in each case.
Turning to `COc1cc2c(Nc3ccc(Cl)c(Cl)c3F)ncnc2cc1OCC1C[C@@H]2CN(C)C[C@@H]2C1` (stereo not given in full), the Potency in assay [1] was 31.6 µM (active); in assay [2] it was 15.8 µM (active).
`CN(C)Cc1ccc(S(=O)(=O)n2ccc(/C=C/C(=O)NO)c2)cc1`: in assay [1], the Potency was 31.6 µM (active). In addition, the activity change, negative = inhibition in assay [2] was found to be 2%.
Take `C[C@H]1CN(C2COC2)CCN1c1ccc(Nc2cc(-c3ccnc(N4CCn5c(cc6c5CC(C)(C)C6)C4=O)c3CO)cn(C)c2=O)nc1`: the Potency result in assay [1] is “inactive”. For the same compound, the activity change, negative = inhibition in assay [2] is -10.4%.
As for `Fc1ccc(-c2nc(-c3ccccc3F)[nH]c2-c2ccncc2)cc1`, in assay [1], the Potency entry is “inactive”. In assay [2], the activity change, negative = inhibition was -6.32%.
The matching figures for `CCc1cc2c(c(OCC(F)(F)F)c(C(=O)NC3CCN(C(=O)CO)CC3)n2C)c(=O)n1CC(=O)c1ccccc1`: “inactive” and -53.6%.
For the compound `CC(/C=C/[C@@H]1C[C@]1(C)c1ccc2c(c1)C(C)(C)CCC2(C)C)=C\C(=O)O`, the Potency result in assay [1] was “inactive”. The activity change, negative = inhibition in assay [2] was -10.9%.
Turning to `CC1(C)OC2=C(C(=O)c3ccccc3C2=O)[C@H](NCc2ccccc2)[C@@H]1O`, the results for the Potency in assay [1] and in assay [2] were 10 µM (active) and 3.16 µM (active), respectively.
As to `COc1ncc(-c2ccc3c(Nc4cc(Oc5cc(F)cc(F)c5)cc(C(=O)O)c4)c(S(=O)(=O)NC4CC4)cnc3c2)c(OC)n1`, in assay [1], the Potency entry is “inactive”. In addition, the activity change, negative = inhibition in assay [2] is -25%.
As for `COc1ccc(-n2cnc3cc(C(=O)N4CCCCC4)ccc32)cc1`, the Potency entry in assay [1] was “inactive”. Also, the activity change, negative = inhibition in assay [2] turned out to be 0.509%.
In the case of `CC(C)(C)Sc1c(CC(C)(C)C(=O)O)n(Cc2ccc(Cl)cc2)c2ccc(OCc3ccc4ccccc4n3)cc12`, the Potency entry in assay [1] and in assay [2] was “inactive” each time.
For the compound `NC(CC1c2ccccc2Oc2ccccc21)(C(=O)O)C1CC1C(=O)O` (stereo not given), in assay [1], the Potency result is “inactive”. The activity change, negative = inhibition in assay [2] was found to be 4.33%.
Consider `CN(CCO)C1CCN(c2ccc(Nc3ncc4c5ccnc(F)c5n(C5CCCC5)c4n3)nc2)CC1`, for which the Potency result in assay [1] was “inactive”. The activity change, negative = inhibition in assay [2] was -15.6% [at 27.1 µM].
On the same counts, the results for `O=C(Nc1ccc2c(c1)CCN(Cc1ncn[nH]1)C2)c1ccccc1-c1ccc(C(F)(F)F)cc1` are “inactive” and -32.8%.
